KB-3-1 tox = qHTS assay for MDR1-selective chemotherapeutics: Primary screen using the parental adenocarcinoma cell KB-3-1; KB-3-1 viability, CellTiter-Glo ATP luminescence, 72 h; Potency, µM (series often up to 46.1 µM), actives largely listed as cytotoxic; actives 1.4% (n = 400,000); AID 1347075, 2019; further: on the % scale 0 is the no-effect control and ±100 the full control effect; nearly all actives have a fitted effect of over 60% in size
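KB-3-1 parental drug-naive adenocarcinoma cells in DMEM/10% FBS, incubated 72 h at 37 C with pin-transferred compounds across a concentration series. Viability by CellTiter-Glo luminescence; concentration-response curves fitted after normalization.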
KB-V1 MDR tox = qHTS assay for MDR1-selective chemotherapeutics: Primary screen using the drug-selected MDR subline cells KB-V1. KB-V1 MDR cells viability, CellTiter-Glo, 72 h. AID 1347076, 2019. Potency, µM (doses to about 46.1 µM), usual class: cytotoxic. actives 3.4% (n = 400,000); further: on the % scale 0 is the no-effect control and ±100 the full control effect; nearly all actives have a fitted effect of over 60% in size
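Following 72 h at 37 degrees C with compound, KB-V1 cell viability was read by CellTiter-Glo luminescence, medium being phenol-red-free DMEM plus 10% FBS; concentration-response parameters came from normalized, curve-fitted qHTS data.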
SW480 rerep = A quantitative high throughput screen for small molecules that induce DNA re-replication in SW480 colon adenocarcinoma cells; actives 1.8% (n = 340,000); SW480 DNA re-replication, Hoechst DNA content imaging, 48 h; Potency, µM (doses to about 46.1 µM), for the others: at the top dose re-replication activation, actives largely listed as activators; AID 624297, 2012; further: % of control where 0% means no effect; nearly all actives have a fitted effect of over 55% in size
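250 cells/well; 23 nL cpd via pin tool; 48 hr, 37 C, 5% CO2; Hoechst 40 min; imager read of total nuclear intensity, ex 405/em 500-530 nm.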
ELG1 DNA repair = qHTS screen for small molecules that inhibit ELG1-dependent DNA repair in human embryonic kidney (HEK293T) cells expressing luciferase-tagged ELG1; HEK293T ELG1-luciferase reporter, luminescence, 16 h; DNA damage induced by 5-fluorouridine; Potency, µM (top dose mostly 46.1 µM), for the others: at the highest dose activity change, negative = inhibition, most hits filed as inhibitors; actives 2.3% (n = 330,000); further: on the % scale 0 is the no-effect control and ±100 the full control effect; nearly all actives have a fitted effect of over 55% in size
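Cells (2,000 per well) received 5-fluorouridine plus test compound or DMSO and were incubated 16 hr at 37 °C, 5% CO2. Luciferase activity was read by luminescence 30 min after ONE-Glo addition; signal suppression marked inhibition of damage-induced ELG1 function.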
MCF10A rereplic = A quantitative high throughput screen for small molecules that induce DNA re-replication in MCF 10a normal breast cells; MCF 10A DNA re-replication, Hoechst nuclear intensity, 48 h; Potency, µM (series often up to 46.1 µM), for inactives: at the highest dose activity, positive = re-replication, most hits filed as activators; actives 2.9% (n = 350,000); further: % of control where 0% means no effect; nearly all actives have a fitted effect of over 50% in size
The depositor's hits bear a star; i = inactive; ? = inconclusive; · = not tested or not shown; [ ] = dose if it differs, or a comment. Shown are actives, neighbours in structure and some others; about 8.1% of the full set was active somewhere. The call rests on the fitted dose curve; in most records, active means well fitted curve in the direction sought with a large enough effect; inconclusive means small, poorly fitted or top-dose-only effect, or another doubt; inactive means no such curve, though single readings can be large; an effect the other way counts as inactive or inconclusive. Potency means the concentration at half of the fitted maximal effect.

SMILES | KB-3-1 tox | KB-V1 MDR tox | SW480 rerep | ELG1 DNA repair | MCF10A rereplic
COC(=O)C(C)Oc1ccc(-c2nccc(-c3ccc(F)cc3)n2)cc1 (stereo not drawn) | i | i | -6% | 18% | -5%
CN(c1cccc(NC(=O)c2ccc(N(C)S(=O)(=O)c3ccccc3)cc2)c1)S(C)(=O)=O | i | ? | 17% | 16µM* | ?
CCCCn1nc(C(=O)Nc2nc3c(s2)CCCC3)c2ccccc2c1=O | i | i | 0% | 15µM* | 14%
Nc1nc(Nc2ccc(Cl)cc2)c(NC=O)c(=O)[nH]1 | i | i | -9% | · | 1%
Cc1ccc(CNC(=O)c2ccc(-c3nc(CS(=O)c4ccccc4)c(C)o3)cc2)cc1 (stereo not drawn) | i | i | · | · | ·
COc1ccccc1CC(=O)Nc1ccc2nc(C)sc2c1 | i | ? | · | ? | -5%
COC(=O)c1ccc(C(=O)OC)c(NC(=O)Cc2cccs2)c1 | i | i | · | · | ·
Oc1ccccc1N1CCN(C(=S)NCCc2ccccc2)CC1 | ? | 15µM* | 8% | ? | ?
CCCC1=C/C(=C/c2ccc(-c3ccccc3OC)o2)C(=O)O1 | i | i | 23µM* | 14% | 10µM*
CC(=O)c1c(C)[nH]c(C(=O)OCC(=O)Nc2cc(S(=O)(=O)N3CCCC3)ccc2Cl)c1C | ? | 13µM* | 54% | 16µM* | -63%
Cc1ccc(-n2nc3c(N4CCC(C(=O)NCc5cccc(F)c5)CC4)nnc(C)c3c2C)cc1 | i | i | -3% | 16µM* | 4%
Cc1ccc(C)c(N2CCN(S(=O)(=O)CC34CCC(CC3=O)C4(C)C)CC2)c1 (stereo not drawn) | i | i | 12% | ? | 1%
CN(C)CCOC(=O)CC12CC3CC(C1)CC(CC(=O)OCCN(C)C)(C3)C2 | i | ? | 2% | 11% | 0%
COc1cc(/C=C2\SC(N)=NC2=O)ccc1O | ? | ? | 26% | 10µM* | ?
COc1ccc(OCc2cc(/C=N\NC(=O)c3ccccc3)ccc2OC)cc1 | 6.5µM* | ? | 15µM* | ? | 8.2µM*
CN(C)S(=O)(=O)c1ccc(-c2csc(N/N=C/c3ccc(O)cc3)n2)cc1 | 21µM* | 15µM* | -80% | ? | ?
O=C1C=CC(O)(c2cc(=O)c3c(O)cc(O)cc3o2)C=C1 | ? | 5.8µM* | 4.1µM* | 3.3µM* | 1.5µM*
COC(=O)CSc1nnc(C2COc3ccccc3O2)n1-c1ccccc1 (stereo not drawn) | i | i | 23% | -6% | 21µM*
Cc1ccc(-c2noc(CCCC(=O)NC3CCCCC3)n2)cc1 | ? | 16µM* | 2% | ? | 9%
Cc1csc(=O)n1CC(=O)OCC(=O)c1ccc(Br)cc1 | i | i | -1% | 10% | 0%
CC(C)c1cc(C(=O)O)n(-c2ccccc2)n1 | i | i | -3% | -3% | -3%
O=c1[nH]c2cc3c(cc2cc1C(c1nnnn1C1CCCC1)N1CCSCC1)OCCO3 (stereo not drawn) | ? | 10µM* | 2% | 1% | 8%
COc1ccccc1CC(=O)NCc1nn(-c2ccccc2)nc1C | i | i | 0% | -2% | 8%
CC(C)CC(NC(=O)c1cccs1)c1nnc(SCc2ccc(Cl)c(Cl)c2)n1C (stereo not drawn) | ? | ? | 12% | ? | 18µM*
CCn1nc(NC(=O)C2CCCO2)c2cc3cccc(C)c3nc21 (stereo not drawn) | i | i | 18µM* | ? | ?
SMILES | KB-3-1 tox | KB-V1 MDR tox | SW480 rerep | ELG1 DNA repair | MCF10A rereplic
O=C(Nc1cccnc1)c1sc(Nc2ccccc2)nc1-c1ccccc1 | ? | 15µM* | 13% | ? | 16µM*
CCN(CC(=O)NCc1cccs1)C(=O)CCCOc1ccc(C(C)(C)C)cc1 | ? | 21µM* | -1% | -9% | 16%
COCCCNc1c2c3c(cccc3[nH]c1=O)C(=O)c1ccccc1-2 | 5.8µM* | 2.1µM* | 18µM* | 12µM* | 15µM*
CCOC(=O)/C(=C\c1ccc(C)cc1)NC(=O)c1ccccc1 | i | i | -8% | 1% | -8%
COc1ccccc1NC(=O)c1ccc(Cl)c(S(=O)(=O)N2CCOCC2)c1 | i | i | -3%[9.22 µM] | ? | 14%
COc1cc(C2C3=C(COC3=O)Oc3cc4c(cc32)OCO4)ccc1O (stereo not drawn) | 3.7µM* | 4.6µM* | 1.8µM* | · | ?
N#Cc1ccc(CN2CCN(C(=O)Cn3nc(C(N)=O)c4ccccc4c3=O)CC2)cc1 | i | i | 21µM* | -8% | 4%
CCOc1cc(S(=O)(=O)NCc2ccc3c(c2)OCO3)c(C)cc1C | i | i | -10% | -12% | -6%
N#C/C(=C/c1ccccc1)C(=O)NCc1ccccc1 | i | i | 8% | -1% | ?
COc1ccc(NC(=O)CC2C(=O)N(C)C(=S)N2Cc2ccc3c(c2)OCO3)cc1 (stereo not drawn) | i | 15µM* | ? | -2% | 5%
Cc1ccc(NCc2nc3ccccc3n2C)cc1 | i | i | 3% | ? | -12%
CCN(CC(=O)Nc1ccc(C(C)=O)cc1)CC(=O)Nc1cccc(OC)c1 | i | ? | 1% | -13% | -1%
CCCCn1c(Nc2ccc(OC)cc2)nc2ccccc21 | i | i | 2% | 1% | 0%
CCc1[nH]c(=O)[nH]c1C(C)S(=O)(=O)c1ccc(C)cc1 (stereo not drawn) | i | i | -31% | 8% | 5%
Cc1ccc(NC(=S)NNC(=O)c2c(Cl)c(C)nn2C)cc1 | i | 16µM* | 0% | -7% | ?
COC(=O)C1NN=C(C(=O)c2ccccc2)C1c1ccccc1 (stereo not drawn) | i | 15µM* | -151% | -7% | -70%
COc1ccc(/C=N/NC(=O)c2ccncc2)c(C(=O)O)c1OC | i | i | -4% | -3% | 4%
Cc1onc(-c2c(F)cccc2Cl)c1C(=O)Nc1cccc2nsnc12 | 18µM* | 18µM* | 16µM* | 13% | ?
O=C(Nc1ccc(Cl)c(NC(=O)c2cccs2)c1)c1ccco1 | i | i | 3% | -13% | 17%
C/C(CC(=O)Nc1ccccc1[N+](=O)[O-])=N\NC(=O)COc1ccccc1C | i | i | -1% | 5% | -1%
CC(/C=N/N1CCN(c2ccccn2)CC1)=C\c1ccccc1 | i | 21µM* | 1% | ? | 13%
